Rows were chosen to be rich in hits. Some 3% of all compounds tested hit in one or more screens of this group.
TbPYK inhibitor: qHTS of Trypanosoma Brucei Inhibitors. pyruvate kinase (Trypanosoma brucei), Q57TT1. TbPYK enzyme, Kinase-Glo Plus ATP luminescence, 45 min. Potency, µM (series often up to 76.8 µM), hits mostly inhibitors. 410,000 tested, 0.12% active. AID 624173, 2012; note: nearly all actives have a fitted effect of over 50% in size
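Assay buffer: 50 mM TEA pH 7.2, 100 mM KCl, 10 mM MgCl2, 0.05% BSA, 0.01% Tween-20. Pyruvate kinase from T. brucei plus substrate met compound, then ADP (130 uM final). Luminescence was read post 45 min RT.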
RE007 growth inh: qHTS Assay for Inhibitors of the HIV-1 protein Vpr | Potency, µM (doses to about 92.2 µM), actives largely listed as inhibitors | AID 651644, 2012 | 360,000 tested, 0.21% active | S. pombe RE007 Vpr strain, BacTiter-Glo ATP luminescence, 24 h; active = well fitted falling curve with a large enough effect; inconclusive = small, poorly fitted or top-dose-only effect; inactive = no such curve, though single readings can be large or run the other way; note: nearly all actives have a fitted effect of over 50% in size
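Fission yeast RE007 carrying one integrated HIV-1 vpr copy, seeded at OD 0.01 in PMG+AL medium with 23 nL pinned compound. Grown 24 h at 30 degrees; viability read by BacTiter-Glo luminescence after 5 min.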
LmPK inh: qHTS Assay for Inhibitors of Leishmania Mexicana Pyruvate Kinase (LmPK); Q27686; purified LmPK, Kinase-Glo ATP luminescence, 1 h; Potency, µM (highest dose often 57.5 µM), usual class: inhibitors; 290,000 tested, 0.37% active; AID 1721, 2009
Target sequence (Q27686 whole entry, looked up): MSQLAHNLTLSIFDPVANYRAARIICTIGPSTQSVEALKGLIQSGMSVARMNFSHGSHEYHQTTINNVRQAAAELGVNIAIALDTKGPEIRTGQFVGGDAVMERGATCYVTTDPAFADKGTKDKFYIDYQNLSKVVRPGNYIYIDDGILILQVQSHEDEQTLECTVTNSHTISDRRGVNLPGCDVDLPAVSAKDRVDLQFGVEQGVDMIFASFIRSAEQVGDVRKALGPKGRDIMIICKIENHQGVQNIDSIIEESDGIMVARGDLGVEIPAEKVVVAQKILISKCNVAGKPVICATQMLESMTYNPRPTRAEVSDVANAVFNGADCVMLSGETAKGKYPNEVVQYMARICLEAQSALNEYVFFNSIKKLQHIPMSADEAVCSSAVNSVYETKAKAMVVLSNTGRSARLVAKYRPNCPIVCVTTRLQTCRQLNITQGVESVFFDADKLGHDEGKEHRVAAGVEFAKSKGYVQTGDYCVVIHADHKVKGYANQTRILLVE
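qHTS format; LmPK 0.1 nM; substrates PEP 0.5 mM and ADP 0.1 mM. One-hour room-temperature incubation, then coupled luciferase luminescence; 0.5 nM enzyme wells mark activation.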
Sm TGR inh: qHTS Assay for the Inhibitors of Schistosoma Mansoni Peroxiredoxins | Schistosoma mansoni thioredoxin glutathione reductase (TGR), Q962Y6 | purified TGR, DTNB reduction, TNB absorbance 405 nm | Potency, µM (highest dose often 114 µM), hits mostly inhibitors | 360,000 tested, 3% active | AID 485364, 2010; note: nearly all actives have a fitted effect of over 60% in size
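TGR 20 nM + NADPH 100 uM (dispensed conc.), cpd preinc 15 min RT; start with NADPH (500 uM addition) then DTNB (15 mM addition). Kinetic TNB absorbance, 405 nm filter. Four-parameter Hill fit across titration.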
Numbers stand for hits; – = inactive; ? = inconclusive; · = no result given. Unless noted, calls come from the whole dose curve; as a rule, active = well fitted curve in the direction sought with a large enough effect; inconclusive = small, poorly fitted or top-dose-only effect, or another doubt; inactive = no such curve, though single readings can be large; an effect the other way counts as inactive or inconclusive.

SMILES	TbPYK inhibitor	RE007 growth inh	LmPK inh	Sm TGR inh
CCOC(=O)CN1C(=O)S/C(=C/c2ccc(C)o2)C1=O	–	–	–	40µM
Cc1c(N=C2C=CC(=O)c3ccccc32)c(=O)n(-c2ccccc2)n1C	?	?	?	13µM
O=C(CSc1nnc2ccc3ccccc3n12)Nc1ccccc1Cl	–	·	·	–
COC(=O)c1ccc(NC(=O)C(C)N2Cc3ccccc3C2=O)cc1 (stereo not given)	–	·	·	–
CC1CN(C(=O)CCC(=O)Nc2cc(F)ccc2F)c2ccccc2S1 (stereo not given)	–	·	·	–
COc1ccccc1N1CCN(C(c2cc3ccc(C)cc3[nH]c2=O)c2nnnn2C2CCCC2)CC1 (stereo not given)	–	–	–	?
Cc1cccc(CN2CCc3c([nH]c4ccccc34)C2C(C)(C)C)n1 (stereo not given)	–	–	–	15.8µM
COc1ccc(OCC(=O)Sc2ccc(C)cc2)cc1	–	–	–	3.16µM
Clc1ccc(-c2nc(-c3cnccn3)no2)cc1	–	?	7.9µM	–
Cc1cccc(N(C(=O)CNC(=O)c2ccco2)C(C(=O)NC2CCCCC2)c2cccnc2)c1 (stereo not given)	–	–	–	–
CCOC(=O)CCSc1n[nH]c(=S)s1	–	–	–	18µM
COCc1cc(C)nc2sc3c(c12)NC(c1ccc(O)cc1)N(c1ccc(OC)cc1)C3=O (stereo not given)	–	·	·	–
N#C/C(=C\c1ccc(N2CCOCC2)o1)C(=O)NC1CCCCC1	–	–	–	35µM
CC1=C(C(=O)N(C(C)C)C(C)C)CC(CC(=O)NCCN2CCOCC2)C(=O)N1Cc1ccccc1 (stereo not given)	–	–	·	·
COc1ccc(-n2nc3c(c2NC(=O)CBr)CSC3)cc1	–	–	–	40µM
CC(=O)c1cccc(S(=O)(=O)NCCc2csc3nc(-c4ccc(F)cc4)nn23)c1	–	·	·	–
Cc1ccc(C(=O)Nc2ncc3c(Cl)cccc3n2)cc1	–	?	13µM	–
CSc1nc(O)c(C(c2ccccc2)c2c(O)nc(SC)[nH]c2=O)c(=O)[nH]1	–	–	–	7.9µM
Clc1ccc(C=NN2CCCCCC2)cc1Cl	–	–	·	·
Cc1nc(NC(=O)/C=C/c2ccco2)sc1C	–	–	–	50µM
O=[N+]([O-])/C(C(Cl)=C(Cl)Cl)=C(\Sc1ccccc1)N1CCCCC1	–	–	–	13µM
COc1ccc(OC)c(NC(=O)c2c(NCc3ccc(OC)c(OC)c3)sc3c2CCC3)c1	–	·	·	–
Cc1cc2ncc(-c3ccccc3)nc2cc1C	–	–	–	–
CCOC(=O)C1CCN(C(c2cc3ccc(C)cc3[nH]c2=O)c2nnnn2C2CCCCC2)CC1 (stereo not given)	–	–	–	10µM
O=C(NC(=S)Nc1ccc(F)cc1)c1ccc2c(c1)OCCO2	–	–	–	11µM
SMILES	TbPYK inhibitor	RE007 growth inh	LmPK inh	Sm TGR inh
Fc1ccc(NCc2n[nH]c(=S)n2Cc2ccccc2)cc1	7.08µM	–	?	–
COc1ccc(N=Cc2nc(-c3ccccc3)oc2OC(C)=O)cc1	–	–	–	?
C#CCOCCOCCOCCNc1nc(N2CCN(C(=O)Cn3cc(CCO)nn3)CC2)nc(N2CCN(C(=O)[C@H](Cc3ccc(O)cc3)n3cc(CCO)nn3)CC2)n1	–	–	·	·
O=C(Nc1c2c(nn1-c1ccc(F)cc1)CS(=O)(=O)C2)c1ccc(Br)o1	–	–	–	–
CN(C)c1cccc2c1c(NS(=O)(=O)c1cn(C)cn1)nn2C	?	–	–	50µM
CCCCN(C)c1nc(-c2ccco2)c2c(c1C#N)CC(C)(C)OC2	?	–	–	2.8µM
Cc1ccc(-n2c(-c3ccccc3)c[nH]c2=S)cc1	?	–	?	–
O=C(c1ccc(C(F)(F)F)cc1)N1CCN(c2ccc(N3CCOCC3)nn2)CC1	–	–	·	–
O=C(/C=C/c1c(Cl)cccc1Cl)n1cccn1	–	–	–	18µM
COc1ccc(NC(=O)Nc2cc(C)cc(C)c2)cn1	–	–	–	–
O[C@H]1C[C@H](c2ccccc2)N(Cc2cccs2)C[C@@H]1n1cc(-c2ccc(F)cc2)nn1	–	–	·	·
CC(C)(C)C(=O)[C@@H]1[C@@H]2C(=O)N(Cc3ccccc3)C(=O)[C@@H]2[C@H]2c3ccccc3C=CN12	·	·	–	?

Assay outcomes as filed in PubChem BioAssay.
